High-throughput results as filed in PubChem BioAssay.
KCNQ2 pot: potentiators of rat KCNQ2 potassium channel | O88943 | CHO-K1 KCNQ2, FluxOR thallium flux fluorescence; active compounds read high | B-score at 10 µM | actives 0.54% (n = 310,000) | AID 2239;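 active = fluorescence ratio B-score at least 3 SD of library B-scores, with initial fluorescence B-score within 3 of them, cut at about 5.3 in these data; same plate scores as AID 2156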;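 note: B-score of peak minus minimum over baseline fluorescence ratio after K+ and Tl+ stimulus; positive B-score means potentiation of KCNQ2 with more thallium influx and brighter signal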
Target sequence (O88943 whole entry, looked up): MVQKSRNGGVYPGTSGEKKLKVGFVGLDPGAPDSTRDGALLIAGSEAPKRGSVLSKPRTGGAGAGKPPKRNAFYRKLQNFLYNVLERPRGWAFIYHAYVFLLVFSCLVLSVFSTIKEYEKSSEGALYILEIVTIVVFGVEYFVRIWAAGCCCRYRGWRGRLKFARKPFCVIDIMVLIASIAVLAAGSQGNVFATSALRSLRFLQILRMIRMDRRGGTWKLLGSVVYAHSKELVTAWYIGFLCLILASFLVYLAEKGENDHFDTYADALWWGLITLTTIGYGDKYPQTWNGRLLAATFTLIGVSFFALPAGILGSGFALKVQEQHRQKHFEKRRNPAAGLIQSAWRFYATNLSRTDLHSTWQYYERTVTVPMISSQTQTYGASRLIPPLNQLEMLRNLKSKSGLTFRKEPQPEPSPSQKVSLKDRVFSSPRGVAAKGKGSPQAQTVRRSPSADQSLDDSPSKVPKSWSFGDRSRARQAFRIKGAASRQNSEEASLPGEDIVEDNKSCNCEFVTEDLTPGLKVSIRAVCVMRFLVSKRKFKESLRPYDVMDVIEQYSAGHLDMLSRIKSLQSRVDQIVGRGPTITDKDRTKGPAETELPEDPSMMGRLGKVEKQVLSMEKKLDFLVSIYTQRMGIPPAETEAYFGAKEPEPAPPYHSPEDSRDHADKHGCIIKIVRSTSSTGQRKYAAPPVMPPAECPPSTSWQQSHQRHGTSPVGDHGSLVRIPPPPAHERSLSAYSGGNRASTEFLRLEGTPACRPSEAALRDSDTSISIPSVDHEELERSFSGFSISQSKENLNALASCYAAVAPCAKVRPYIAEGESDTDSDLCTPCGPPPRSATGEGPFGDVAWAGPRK
KCNQ2 inh: blocks the rat KCNQ2 potassium channel; O88943; CHO-K1 KCNQ2, FluxOR thallium flux, 20 min; active compounds read low; B-score at 10 µM; actives 1.1% (n = 310,000);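 active = fluorescence ratio B-score at most minus 3 library SDs, with starting brightness B-score within 2 library SDs, cut at about -5.5 in these data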
* marks the source's active call; other numbers are inactive results; i = inactive; nt = not tested or not shown. Sampled rows, rich in hits. Any-hit rate of the full collection: about 1.6%.

SMILES	KCNQ2 pot	KCNQ2 inh
Cc1cc(/C=C(\C#N)C(=O)NC2CC2)c(C)[nH]1	1.11	i
Cc1ccc(S(=O)(=O)NC2OC(=O)C(Cl)=C2Cl)cc1 (centres undefined)	nt	i
COc1ccccc1CNC(=O)CCCNC(=O)c1ccc(Cl)cc1	0.09	i
Cc1ccc([N+](=O)[O-])c(OCCn2cnc3ccccc32)c1	nt	i
CCCCN1C=C(C(=O)OC)C(c2ccccc2C(F)(F)F)C(C(=O)OC)=C1	nt	i
Cc1cccc(NC(=O)C(Cc2ccccc2)n2cccc2)c1 (centres undefined)	-5.73	-5.73*
Cc1ccccc1CN(CC(=O)Nc1cccc([N+](=O)[O-])c1)S(=O)(=O)c1ccc(Cl)cc1	-6.64	-6.64*
C=CCSC1=C(C#N)C(c2ccccc2)CC(=O)N1 (centres undefined)	0.71	i
COc1ccc2oc(C(=O)OCC(=O)NCCc3ccccc3)c(C)c2c1	0.22	i
Cc1ccc(C(=O)NNC(=O)c2ccc3ncccc3c2)cc1	0.55	i
O=C(/C=C/c1ccco1)NC(=S)Nc1cc(C(F)(F)F)ccc1N1CCOCC1	-7.27	-7.27*
COCCN(C(=S)Nc1cc(C)cc(C)c1)C(C)c1cccs1 (centres undefined)	7.98*	i
CN(c1ccccc1)S(=O)(=O)c1cc(Cl)ccc1Cl	nt	i
Cc1cccc(NC(=O)CSCc2c(C)noc2C)c1C	0.82	i
CCOc1ccc(OCC(=O)Nc2ccccc2N2CCCC2)cc1	nt	i
CCOC(=O)CCc1c(C)nc2c(c(C)nn2C(C)(C)C)c1C	-7.78	-7.78*
O=C(NCCC1=CCCCC1)c1ccc(Cl)c(S(=O)(=O)N2CCOCC2)c1	1.03	i
O=C1N/C(=N/O)S/C1=C/c1cccc([N+](=O)[O-])c1	2.1	i
COc1cccc(CNC(=O)Nc2cccs2)c1	5.67*	i
Cc1ccc(C(=O)/C=C\C(=O)c2ccc(C)cc2)cc1	-5.66	-5.66*
Fc1ccc(Br)cc1C1C=C(c2ccc(Br)s2)Nc2ncnn21 (centres undefined)	nt	i
COCCn1cnc2c(c1=O)c1nc3ccccc3nc1n2/N=C/c1cccc(OC)c1	nt	i
CCc1ccc(OCC(=O)NNC(=S)NC(=O)C2CCCCC2)c(Br)c1	nt	i
O=c1[nH]c2ccc(S(=O)(=O)NCc3ccccc3)cc2[nH]1	0.54	i
O=C(O)c1ccc(CSc2nc3ccccc3[nH]2)cc1	0.06	i
SMILES	KCNQ2 pot	KCNQ2 inh
CCOC(=O)c1sc(NC(=O)Cc2c(F)cccc2Cl)nc1C	nt	i
Cc1ccc(NS(=O)(=O)c2cccc(C(=O)NCC(c3ccc(F)cc3)N3CCOCC3)c2)cc1 (centres undefined)	nt	i
COC(=O)C/C=C/[C@@H](C)[C@@H](/C=N/OC[C@H]1O[C@H](c2ccccc2)C=C[C@@H]1Oc1ccc(OC)cc1)OC	-6.9	-6.9*
COCCCNCCCOc1ccc(C(C)(C)c2ccccc2)cc1	0.52	i
Cc1ccc(OCCNCc2ccccc2)c(C)c1	nt	i
c1ccc(N2CCOCC2)c(Nc2nc3ccccc3n3cnnc23)c1	-6.33	-6.33*
COc1cc(C(=O)Nc2nc(OC)c(-c3ccccc3)c(OC)n2)cc(OC)c1OC	0.82	i
COC(=O)c1ccc(COc2ccccc2/C=C(\C#N)C(=O)Nc2c(C)cc(C)cc2C)cc1	-7.24	-7.24*
CC(C)C[C@H]1CN=C(Nc2ccccc2)N1CCCC1CCCCC1	-5.64	-5.64*
Cc1sc2nc3c(C(=O)N4CCCC4)cc(C(=O)c4ccccc4O)cn3c(=O)c2c1C	-7.1	-7.1*
Cn1c(N)c(C(=O)COC(=O)C2CCCCC2)c(=O)n(C)c1=O	1.24	i
COc1ccc(/C=N/NC(=O)c2cc(-c3cccn3C)n[nH]2)cc1OC	0.34	i
COc1ccc(CCN2C(=S)NC3CC2(C)Oc2ccc([N+](=O)[O-])cc23)cc1OC (centres undefined)	nt	i
CCN1C(=O)/C(=C/c2ccc(C)s2)SC1=Nc1ccc(OC)cc1	-6.31	-6.31*
c1ccc(CN2CCN(c3ncnc4c3[nH]c3ccccc34)CC2)cc1	-8.09	-8.09*
CCC(NC(=O)Cn1cnc2c(=O)n(C)c(=O)n(C)c21)c1ccccc1 (centres undefined)	nt	i
Cc1nc2c(c(=O)n1CCC(C)C)c1nc3ccccc3nc1n2Cc1ccc2c(c1)OCO2	-6.27	-6.27*
CN(CC(=O)Nc1ccc(F)cc1Cl)Cc1cccs1	nt	i
O=C(Nc1cccc(C(=O)N2CCN(Cc3ccccc3)CC2)c1)c1ccccc1	nt	i
CCNC(=O)CSc1nc2cc([N+](=O)[O-])ccc2n1-c1cccc(C(F)(F)F)c1	nt	i
O=C(/C=C/c1ccc(Cl)cc1)N1CCN(c2ccccn2)CC1	nt	i
O=C(COc1ccccc1)NC(=S)N1CCc2ccccc21	10.1*	i
COc1ccc(NC(=O)C(NC(=O)OC(C)(C)C)C(C)OCc2ccccc2)cc1 (centres undefined)	0.35	i
COc1ccc(CNC(=O)CN(C)S(=O)(=O)c2ccc(Cl)cc2)cc1	nt	i
c1ccc2[nH]c(CN3CCCCCC3)nc2c1	1.58	i
SMILES	KCNQ2 pot	KCNQ2 inh
CC(OC(=O)CSc1ccc([N+](=O)[O-])cc1)C(=O)NCc1ccco1 (centres undefined)	0.37	i
CCC(=Nc1ccccc1OC)C1=C(O)CC(c2ccccc2)CC1=O (centres undefined)	-5.76	-5.76*
O=C(c1cnn2c(C(F)(F)F)cc(-c3ccc(F)cc3)nc12)N1CCc2ccccc2C1	-6.27	-6.27*
Cc1cccc(N(CC(=O)NC2CCCCC2)C(=O)CCCC(=O)Nc2ccccn2)c1	nt	i
COc1ccc(N2CCOCC2)c(NC(=O)c2cc3ccccc3o2)c1	-7.34	-7.34*
O=C(Nc1csnn1)c1csnn1	nt	i
COC(=O)Cn1c(O)c(N=NC(=O)CNC(=O)COc2cccc(C)c2)c2ccccc21	0.78	i
C=CCN1C(=O)C(CC(=O)Nc2ccc(OCCC)cc2)N(CCCN2CCN(Cc3ccccc3)CC2)C1=S (centres undefined)	-6.77	-6.77*
O=C(O)[C@H]1CCCC[C@H]1C(=O)Nc1ccc(S(=O)(=O)N2CCCCC2)cc1	0.02	i
Cc1ccc(SC[C@H](C)CN2CC[C@H](NC(=O)OCc3ccccc3)CCC2=O)cc1	nt	i
Cc1ccc2c(c1)N/C(=C(\C=C(/Cl)[N+](=O)[O-])[N+](=O)[O-])N2	-6.77	-6.77*
COc1ccc(OC)c(-c2cc(C3CCN(c4ncccc4[N+](=O)[O-])CC3)[nH]n2)c1	nt	i
CCc1nc(N2CCCCC2C(=O)O)c2oc3ccccc3c2n1 (centres undefined)	1.44	i
O=C(NCc1ccc2c(c1)OCO2)C1CC(=O)N(C2CCCCCCC2)C1 (centres undefined)	0.92	i
O=C(N/N=C/c1ccccn1)c1sc2ccccc2c1Cl	13.6*	i
O=C1CC(c2ccc(Br)cc2)NC(c2ccc(Br)cc2)C1c1ccccc1 (centres undefined)	-5.74	-5.74*
